# Results as given in PubChem BioAssay AID1345085 (National Center for Advancing Translational Sciences (NCATS), 2018).
# Results filed as inconclusive are left out. A call without a number means that no potency is given here. The source made the active and inactive calls. Calls come from the whole dose curve; as a rule, active = well fitted cell-killing curve with a large enough effect; inconclusive = small, poorly fitted or top-dose-only effect, or effect the other way; inactive = no such curve, though single readings can be large or run the other way.
# System: SW626
# Assay: Confirmatory qHTS for gynecologic anti-cancer compounds from libraries of approved drugs and bioactive compounds; note: nearly all actives have a fitted effect of over 55% in size
# Conditions: gynecologic cancer cell panel viability, ATPlite luminescence, 48 h; series mostly up to 57.6 µM
# Method in brief: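 Cells (1,000/well) plated 16 h, then exposed 48 h at 37 °C to 11 concentrations (1:3) from 57.5 uM to 0.977 nM. Viability by ATPlite luminescence after 15 min; IC50 derived, with HEK 293T used for selectivity index.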
# Potency is the fitted concentration of half-maximal effect.
row,SMILES,Potency
1,Cc1cncc2cccc(S(=O)(=O)N3CCCN(C(=O)CN)C[C@@H]3C)c12,inactive
2,O=c1cc(CN2CCOCC2)occ1OCCCCCSc1ccnc2cc(C(F)(F)F)ccc12,inactive
3,O=C(/C=C/c1cccc(S(=O)(=O)Nc2ccccc2)c1)NO,1.33 µM (active)
4,CC(C)n1c(/C=C/[C@@H](O)C[C@@H](O)CC(=O)O)c(-c2ccc(F)cc2)c2ccccc21,1.37 µM (active)
5,CS(=O)(=O)c1ccc(-c2cnc(N)c(C(=O)Nc3ccccc3)n2)cc1,inactive
6,CN1C(=O)C(Cc2c[nH]c3ccccc23)NC1=S (stereo not given),inactive
7,CC(C)[C@@H](CS(=O)(=O)C(C)C)N1C(=O)[C@@](C)(CC(=O)O)C[C@H](c2cccc(Cl)c2)[C@H]1c1ccc(Cl)cc1,inactive
8,C[C@@]1(C(=O)Nc2ccc(F)nc2)CCCN1c1nc(Nc2cc(C3CC3)[nH]n2)c2cccn2n1,inactive
9,CC(C)Oc1ccc2c(=O)c(-c3ccccc3)coc2c1,21.7 µM (active)
10,COc1cc(N2CCC(N)CC2)ccc1Nc1ncc(Cl)c(-c2c[nH]c3ccccc23)n1,21.7 µM (active)
11,Cc1cc(SCc2sc(-c3ccc(C(F)(F)F)cc3)nc2C)ccc1OCC(=O)O,inactive
12,CC(Oc1ccc2[nH]nc(/C=C/c3cnn(CCO)c3)c2c1)c1c(Cl)cncc1Cl (stereo not given),inactive
13,CCCS(=O)c1ccc2nc(NC(=O)OC)[nH]c2c1 (stereo not given),inactive
14,CCN[C@H]1C[C@H](C)S(=O)(=O)c2sc(S(N)(=O)=O)cc21,inactive
15,Nc1ncn([C@@H]2O[C@H](CO)[C@@H](O)[C@H]2O)c(=O)n1,inactive
16,COc1cc(N2CCC(N3CCN(C)CC3)CC2)ccc1Nc1ncc(Cl)c(Nc2ccccc2S(=O)(=O)C(C)C)n1,21.7 µM (active)
17,CN(c1nccc(=O)[nH]1)C1CCN(c2nc3ccccc3n2Cc2ccc(F)cc2)CC1,inactive
18,COc1ccc2cc3[n+](cc2c1OC)CCc1cc2c(cc1-3)OCO2,inactive
19,CC(Oc1cc(-n2cnc3ccc(CN4CCN(C)CC4)cc32)sc1C(N)=O)c1ccccc1C(F)(F)F (stereo not given),24.3 µM (active)
20,COc1ccccc1N1CCN(CC(O)COc2cccc3ccccc23)CC1 (stereo not given),inactive
21,CN(C)/N=N/c1nc[nH]c1C(N)=O,inactive
22,O=C(c1ccc(F)c(F)c1Nc1ccc(I)cc1F)N1CC(O)([C@@H]2CCCCN2)C1,9.68 µM (active)
23,NS(=O)(=O)c1ccc(Nc2nc(OCC3CCCCC3)c3[nH]cnc3n2)cc1,inactive
24,CCN(CC)CCNC(=O)c1c(C)[nH]c(/C=C2\C(=O)Nc3ccc(F)cc32)c1C,22.4 µM (active)
25,COc1c(C)c2c(c(O)c1C/C=C(\C)CCC(=O)O)C(=O)OC2,inactive
26,CCCc1nn(C)c2c(=O)[nH]c(-c3cc(S(=O)(=O)N4CCN(C)CC4)ccc3OCC)nc12,inactive
27,Cc1cnc(Nc2ccc(F)cc2Cl)nc1-c1c[nH]c(C(=O)NC(CO)c2cccc(Cl)c2)c1 (stereo not given),inactive
28,Cc1nc(Nc2n[nH]c3c2CN(C(=O)NC(CN(C)C)c2ccccc2)C3(C)C)c2sccc2n1 (stereo not given),inactive
29,Cc1nc(N)nc(N)c1-c1ccc(Cl)c(Cl)c1,3.85 µM (active)
30,CC[C@@]1(O)C(=O)OCc2c1cc1n(c2=O)Cc2cc3c(CN(C)C)c(O)ccc3nc2-1,0.863 µM (active)
